According to PubChem BioAssay (NCATS):
Several values for one entry are separate records, joined by “and”; a condition that tells them apart may be missing. Identical values can stand only once. Inconclusive results are not listed. Activity calls are given as the source filed them. Unless noted, calls follow the shape of the dose curve; as a rule, active = well fitted curve in either direction with a large enough effect (not every such curve was filed as active); inconclusive = small, poorly fitted or top-dose-only effect, or another doubt; inactive = flat fitted curve, though single readings scatter.

Columns and labels:
[1] = AP1 Signaling Pathway (AID 357); also: % is scaled to controls: 0 for no effect and ±100 for the full control effect
Outline: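 ME-180 cells with beta-lactamase reporter under AP-1 response element, stimulated with EC50 EGF; compounds tested in titration series, 5 h at 37 °C. CCF4 substrate added 2.5 h at room temperature; 460/530 nm emission ratio gave %activity and AC50.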

[2] = NFAT Signaling Pathway (AID 444); settings: Jurkat NFAT-bla M1, carbachol, beta-lactamase ratio, 5 h; at 17.2 µM (top of the series) unless noted;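 also: carbachol stimulus at about its EC50 of 1 µM final; % is scaled to controls: 0 for no effect and ±100 for the full control effect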
Outline: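 Jurkat cells with NFAT-driven β-lactamase reporter and co-expressed M1 receptor, stimulated with carbachol (final 1 uM, ~EC50), compound titration, 5 h at 37 °C. CCF4 loaded 1 h at RT; 460/530 nm ratio gave %activity and AC50.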

[3] = Stat Signaling Pathway (AID 446);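 also: ME-180 cervical cancer cells given 40 pM IL-6 alongside compound; SIE-controlled beta-lactamase reporter measured as 460/530 nm FRET emission ratio; % is scaled to controls: 0 for no effect and ±100 for the full control effect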
Outline: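 FRET read-out (405 nm excitation, 460/530 nm emission) of a beta-lactamase reporter under a STAT-inducible element in ME-180 cervical carcinoma cells. Cells with compound receive 40 pM IL-6 for 5 h. Values are normalised to AC90 stimulation and AC90 JAK-inhibitor controls.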

[4] = biological target: Glucocorticoid receptor (Homo sapiens) (UniProt P04150); assay: GR-GFP Redistribution (AID 450;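 active = compounds whose dose series gives a full or clear partial fitted curve of increased nuclear translocation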; also: potency is read from the fitted curve at half-maximal effect); settings: U2OS GR-GFP nuclear translocation, laser cytometry, 2 h
Sequence of Glucocorticoid receptor (Homo sapiens) (P04150 whole entry, looked up, the tested form may be a part): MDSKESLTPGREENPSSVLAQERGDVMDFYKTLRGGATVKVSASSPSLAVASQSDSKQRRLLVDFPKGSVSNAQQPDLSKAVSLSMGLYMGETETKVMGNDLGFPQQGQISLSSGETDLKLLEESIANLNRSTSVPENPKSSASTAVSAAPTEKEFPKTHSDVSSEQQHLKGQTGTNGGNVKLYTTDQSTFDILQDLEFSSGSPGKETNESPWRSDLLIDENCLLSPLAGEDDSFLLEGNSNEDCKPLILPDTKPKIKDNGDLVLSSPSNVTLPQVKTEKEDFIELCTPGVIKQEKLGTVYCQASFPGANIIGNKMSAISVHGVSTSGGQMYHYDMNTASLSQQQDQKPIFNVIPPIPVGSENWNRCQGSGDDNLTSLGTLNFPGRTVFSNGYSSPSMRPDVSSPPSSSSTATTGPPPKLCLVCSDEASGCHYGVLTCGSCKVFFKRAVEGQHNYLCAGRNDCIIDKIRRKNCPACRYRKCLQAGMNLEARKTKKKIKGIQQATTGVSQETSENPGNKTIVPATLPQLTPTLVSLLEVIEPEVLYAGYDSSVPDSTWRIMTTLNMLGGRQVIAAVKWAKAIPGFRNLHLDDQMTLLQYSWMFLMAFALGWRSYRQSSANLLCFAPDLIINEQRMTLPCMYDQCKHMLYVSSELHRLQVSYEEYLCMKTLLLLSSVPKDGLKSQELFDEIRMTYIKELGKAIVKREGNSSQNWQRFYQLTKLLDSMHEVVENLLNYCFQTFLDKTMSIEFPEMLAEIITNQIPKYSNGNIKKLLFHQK

[5] = biological target: Glucocorticoid receptor (Homo sapiens) (UniProt P04150); assay: GR-EFC Redistribution (AID 451; calls by dose curve; also: potency is read from the fitted curve at half-maximal effect); settings: CHO-K1 GR-EFC translocation, beta-gal luminescence, 2 h
Outline: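 CHO-K1 cells expressing nuclear EA and GR-ED fragments of b-gal; compounds titrated up to 46 uM final, 2 h at 37 C. GR nuclear translocation read as complemented b-gal luminescence after 1 h RT detection.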

[6] = biological target: Mitogen-activated protein kinase 10 (Mus musculus) (UniProt Q61831); assay: JNK3 AlphaScreen Assay (AID 530);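 also: kinase came from lysate of stimulated human HepG2 cells; signal reports phosphorylation of biotinylated GST-cJun 1-79 at Ser73 with 10 µM ATP; % is scaled to controls: 0 for no effect and ±100 for the full control effect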
Outline: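 Activity was read by AlphaScreen after JNK3-containing HepG2 lysate (cytokine pre-activated) phosphorylated biotinylated GST-cJun with 10 uM ATP at room temperature. Phospho-Ser73 cJun antibody with Protein-A acceptor beads provided detection.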

[7] = biological target: 3',5'-cyclic-AMP phosphodiesterase 4B (Homo sapiens) (UniProt Q07343); assay: qHTS Assay for Inhibitors of PDE-IV (AID 607; active = well fitted activation curve with a large enough effect in the main read-out, with a control signal flat, not every such curve was filed as active; also: % of control where 0% means no effect)
Sequence of 3',5'-cyclic-AMP phosphodiesterase 4B (Homo sapiens) (Q07343 whole entry, looked up): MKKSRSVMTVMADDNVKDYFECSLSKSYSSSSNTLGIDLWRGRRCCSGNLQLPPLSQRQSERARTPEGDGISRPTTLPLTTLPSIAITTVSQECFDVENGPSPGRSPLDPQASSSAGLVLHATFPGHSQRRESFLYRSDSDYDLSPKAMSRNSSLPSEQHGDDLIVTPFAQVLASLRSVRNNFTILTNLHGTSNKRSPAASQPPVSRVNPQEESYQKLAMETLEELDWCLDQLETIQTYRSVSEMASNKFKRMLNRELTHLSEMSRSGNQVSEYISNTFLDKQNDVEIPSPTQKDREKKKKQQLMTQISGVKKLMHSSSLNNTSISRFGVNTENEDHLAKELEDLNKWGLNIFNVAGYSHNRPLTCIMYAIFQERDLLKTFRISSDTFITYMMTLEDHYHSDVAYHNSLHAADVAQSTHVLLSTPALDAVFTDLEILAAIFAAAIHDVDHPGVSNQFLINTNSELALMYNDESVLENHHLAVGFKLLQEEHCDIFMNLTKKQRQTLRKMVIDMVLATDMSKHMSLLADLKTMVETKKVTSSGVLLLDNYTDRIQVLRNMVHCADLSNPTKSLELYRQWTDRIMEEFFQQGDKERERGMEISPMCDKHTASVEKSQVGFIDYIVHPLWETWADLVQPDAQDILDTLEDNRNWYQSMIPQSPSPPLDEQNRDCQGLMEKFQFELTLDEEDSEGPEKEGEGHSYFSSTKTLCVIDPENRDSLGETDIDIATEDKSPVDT
Outline: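 Cell-based read-out of cAMP via a modified cyclic nucleotide-gated channel and membrane potential dye (535/590 nm) in HEK293 cells expressing PDE4 endogenously. Compounds tested up to 22.9 uM final; 100 uM RO 20-1724 reference.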

[8] = qHTS Assay for Lipid Storage Modulators (AID 1519; calls by dose curve); settings: Drosophila S3 cells, BODIPY lipid droplet/cell ratio, laser cytometry, cells loaded with oleic acid
Outline: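 Cells seeded at 5,000 per well were treated with compounds over a concentration series and loaded with oleic acid (400 uM, as added). Lipid droplet fluorescence (488 nm excitation, 500-530 nm channel) was read by laser-scanning cytometry and normalized to 20 uM Triacsin C.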

[9] = biological target: Ubiquitin carboxyl-terminal hydrolase 1 (Homo sapiens) (UniProt O94782); assay: Inhibitors of USP1/UAF1: Pilot qHTS (AID 504865; active = well fitted curve in the direction sought with a large enough effect; an effect the other way counts as inactive or inconclusive;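 also: rhodamine fluorescence freed from ubiquitin-rhodamine substrate followed over time; top concentration of the series differs between compounds; % is scaled to controls: 0 for no effect and ±100 for the full control effect; nearly all actives have a fitted effect of over 35% in size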)
Sequence of Ubiquitin carboxyl-terminal hydrolase 1 (Homo sapiens) (O94782 whole entry, looked up): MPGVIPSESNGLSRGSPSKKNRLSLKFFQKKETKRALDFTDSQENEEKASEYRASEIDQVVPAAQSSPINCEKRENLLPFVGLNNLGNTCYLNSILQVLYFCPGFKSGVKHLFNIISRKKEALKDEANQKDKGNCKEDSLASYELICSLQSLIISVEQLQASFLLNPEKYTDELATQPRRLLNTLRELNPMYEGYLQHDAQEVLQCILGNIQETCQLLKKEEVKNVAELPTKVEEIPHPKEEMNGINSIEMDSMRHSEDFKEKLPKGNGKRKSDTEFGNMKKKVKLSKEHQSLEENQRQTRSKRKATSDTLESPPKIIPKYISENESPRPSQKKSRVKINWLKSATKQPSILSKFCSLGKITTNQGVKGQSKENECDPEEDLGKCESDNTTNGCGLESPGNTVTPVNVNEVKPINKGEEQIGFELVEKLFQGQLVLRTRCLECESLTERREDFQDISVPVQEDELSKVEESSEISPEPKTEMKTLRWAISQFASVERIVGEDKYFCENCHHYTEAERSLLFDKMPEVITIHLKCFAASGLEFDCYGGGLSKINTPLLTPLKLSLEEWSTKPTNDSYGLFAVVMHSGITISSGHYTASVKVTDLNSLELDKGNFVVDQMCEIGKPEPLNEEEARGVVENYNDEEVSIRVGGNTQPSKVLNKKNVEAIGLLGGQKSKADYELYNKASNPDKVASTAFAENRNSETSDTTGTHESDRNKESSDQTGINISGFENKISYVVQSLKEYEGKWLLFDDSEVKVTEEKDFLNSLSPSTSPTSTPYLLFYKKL
Outline: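 Deubiquitinase activity followed as kinetic rhodamine fluorescence release from 150 nM Ub-Rho. 1 nM USP1/UAF1 with compound, after 15 min room-temperature preincubation, in HEPES pH 7.8 buffer containing TCEP, EDTA, BSA and Tween-20.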

[10] = biological target: ATP-dependent 6-phosphofructokinase (Trypanosoma brucei brucei) (UniProt O15648); assay: qHTS Assay to Find Inhibitors of T. brucei phosphofructokinase: hit validation (AID 492961; active = well fitted curve in the direction sought with a large enough effect; an effect the other way counts as inactive or inconclusive; also: % is scaled to controls: 0 for no effect and ±100 for the full control effect)
Sequence of ATP-dependent 6-phosphofructokinase (Trypanosoma brucei brucei) (O15648 whole entry, looked up): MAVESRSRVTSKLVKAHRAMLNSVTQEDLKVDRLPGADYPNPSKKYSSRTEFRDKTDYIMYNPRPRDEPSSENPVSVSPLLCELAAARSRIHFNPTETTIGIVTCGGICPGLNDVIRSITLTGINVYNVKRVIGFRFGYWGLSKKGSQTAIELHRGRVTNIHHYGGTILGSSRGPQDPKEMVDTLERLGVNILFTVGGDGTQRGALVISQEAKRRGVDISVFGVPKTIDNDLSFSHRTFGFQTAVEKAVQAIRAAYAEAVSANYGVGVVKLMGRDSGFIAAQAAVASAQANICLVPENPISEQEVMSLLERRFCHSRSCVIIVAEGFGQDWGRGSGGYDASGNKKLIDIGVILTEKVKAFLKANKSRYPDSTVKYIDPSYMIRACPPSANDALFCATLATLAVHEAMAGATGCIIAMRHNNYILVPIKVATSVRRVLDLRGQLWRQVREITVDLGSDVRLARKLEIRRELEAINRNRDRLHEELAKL
Outline: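 Luminescence from ADP-Glo reports ADP generated as T. brucei PFK (1.25 nM) phosphorylates 0.5 mM fructose-6-phosphate using 0.1 mM ATP. Reactions ran 45 min at room temperature, pH 8.0.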

[11] = biological target: Luciferin 4-monooxygenase (Photinus pyralis) (UniProt P08659); assay: Biochemical firefly luciferase enzyme assay for NPC (AID 624030; active = well fitted curve in the direction sought with a large enough effect; an effect the other way counts as inactive or inconclusive;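 also: purified P. pyralis luciferase at 10 nM with luciferin and ATP substrate; 0% = DMSO and -100% = full luciferase inhibition by PTC124 control; nearly all actives have a fitted effect of over 70% in size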)
Sequence of Luciferin 4-monooxygenase (Photinus pyralis) (P08659 whole entry, looked up): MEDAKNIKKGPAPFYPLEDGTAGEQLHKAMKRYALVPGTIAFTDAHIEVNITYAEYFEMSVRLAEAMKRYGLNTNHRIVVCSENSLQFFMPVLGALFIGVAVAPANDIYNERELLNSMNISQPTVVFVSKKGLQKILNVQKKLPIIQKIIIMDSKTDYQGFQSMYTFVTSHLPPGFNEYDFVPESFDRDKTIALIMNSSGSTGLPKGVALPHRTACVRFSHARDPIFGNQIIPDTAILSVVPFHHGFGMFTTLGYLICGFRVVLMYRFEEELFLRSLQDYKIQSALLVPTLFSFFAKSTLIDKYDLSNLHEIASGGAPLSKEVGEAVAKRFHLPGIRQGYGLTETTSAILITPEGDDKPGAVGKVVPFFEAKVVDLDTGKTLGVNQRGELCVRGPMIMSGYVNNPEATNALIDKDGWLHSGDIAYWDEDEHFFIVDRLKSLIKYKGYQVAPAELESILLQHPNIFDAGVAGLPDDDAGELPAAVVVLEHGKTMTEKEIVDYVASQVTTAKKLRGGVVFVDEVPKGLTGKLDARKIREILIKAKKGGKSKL
Outline: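 Purified P. pyralis luciferase at 10 nM in 50 mM Tris Acetate (final), luminescence read within 5 minutes of enzyme addition to compounds. Activity normalised to PTC124 versus DMSO; concentration-response curves classed by r2, magnitude and activity.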

[12] = S16 Schwann cell PMP22 intronic element firefly luciferase assay (AID 624032; active = well fitted curve in the direction sought with a large enough effect; an effect the other way counts as inactive or inconclusive;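 also: plate controls were DMSO for no effect and PTC124 positive control mean for full effect; nearly all actives have a fitted effect of over 30% in size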)
Outline: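 Rat S16 Schwann cells stably carrying firefly luciferase driven by a PMP22 intronic element, in 10% FBS, treated 24 h at 37 C. ONE-Glo luminescence normalized to PTC124 control and DMSO (0%); curves classed by r2, magnitude and activity.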

[13] = qHTS profiling for inhibitors of Plasmodium falciparum proliferation (AID 504749; active = well fitted curve in the direction sought with a large enough effect; an effect the other way counts as inactive or inconclusive; also: nearly all actives have a fitted effect of over 60% in size; also: potency is read from the fitted curve at half-maximal effect;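 as to activity, negative = inhibition: 0% = DMSO vehicle and full inhibition = artemisinin control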); settings: P. falciparum in erythrocytes, SYBR Green DNA, 72 h, at 12.8 µM (top of the series)
Outline: (§1)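 Each compound contacts P. falciparum-infected red blood cells for 72 h at 37 C; lysis buffer (Tris, EDTA, saponin, Triton X, SYBR Green I) is added and fluorescence measured next morning; values normalized to controls.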

AS120 = assay: as above; settings: P. falciparum in erythrocytes, SYBR Green DNA, 72 h; series mostly up to 12.8 µM
Outline: as §1

C2A = assay: as above; settings: P. falciparum in erythrocytes, SYBR Green DNA, 72 h; series mostly up to 12.8 µM
Outline: as §1

CP238 = assay: as above; settings: P. falciparum in erythrocytes, SYBR Green DNA, 72 h; series mostly up to 12.8 µM
Outline: as §1

CP250 = assay: as above; settings: P. falciparum in erythrocytes, SYBR Green DNA, 72 h; series mostly up to 12.8 µM
Outline: as §1

CP252 = assay: as above; settings: P. falciparum in erythrocytes, SYBR Green DNA, 72 h; series mostly up to 12.8 µM
Outline: as §1

HB3 = assay: as above; settings: P. falciparum in erythrocytes, SYBR Green DNA, 72 h; series mostly up to 12.8 µM
Outline: as §1

SC27B = assay: as above; settings: P. falciparum in erythrocytes, SYBR Green DNA, 72 h; series mostly up to 12.8 µM
Outline: as §1

[14] = measured here: cell count channel max response
[15] = measured here: lipid channel max response

COc1ccc([C@@H]2CC(=O)c3c(O)cc(O)cc3O2)cc1O
-2.83%: max response [8, 15]
-5.78%: max response [8, 14]
inactive: outcome [1] | activity change, negative = inhibition [2] -2.52% | outcome [3] | Potency [4] > 20.6 µM and > 46 µM | Potency [5] > 20.6 µM and > 46 µM | Potency [6] | outcome [7] | activity change, negative = inhibition ([8]; at 25.7 µM (top of the series)) 0.892% | Potency [9]

NC[C@@H]1O[C@H](O[C@H]2[C@H](O)[C@@H](O[C@H]3[C@H](O)[C@H](N)C[C@H](N)[C@H]3O[C@@H]3O[C@H](CO)[C@@H](O)[C@H](O)[C@@H]3N)O[C@H]2CO)[C@@H](N)[C@H](O)[C@@H]1O
-14.4%: max response [8, 15]
-10.9%: max response [8, 14]
inactive: outcome [1] | activity change, negative = inhibition [2] -6.33% | outcome [3] | Potency [4] > 20.6 µM | Potency [5] > 20.6 µM | Potency [6] | outcome [7] | activity change, negative = inhibition ([8]; at 25.7 µM (top of the series)) -3.71%

S=C(NC1CCCCC1)N1CCC([C@H]2C=NC=N2)CC1
-0.275%: max response [8, 14]
inactive: outcome [1] | activity change, negative = inhibition [2] -11% | outcome [3] | Potency [4] > 20.6 µM | Potency [5] > 20.6 µM | Potency [6] | outcome [7] | activity change, negative = inhibition ([8]; at 25.7 µM (top of the series)) 2.27% | Potency [9]
2.69%: max response [8, 15]

CC1=CC(=O)C2=C(C)CC[C@@H]3[C@@H](OC(=O)[C@H]3C)[C@H]12
-14.8%: max response [8, 15]
inactive: outcome [1] | activity change, negative = inhibition [2] -23.2% | outcome [3] | Potency [4] > 20.6 µM | Potency [5] > 20.6 µM | Potency [6] | outcome [7] | activity change, negative = inhibition ([8]; at 25.7 µM (top of the series)) 0.93% | Potency [9]
-15.8%: max response [8, 14]

CC(=O)/C(C)=N\O
-2.64%: max response [8, 15]
inactive: outcome [1] | activity change, negative = inhibition [2] 4.19% [at 38 µM] | outcome [3] | Potency [5] > 46 µM | Potency [6] | outcome [7] | activity change, negative = inhibition ([8]; at 57.5 µM (top of the series)) -1.01% | Potency [9]
-2.91%: max response [8, 14]

C1CCN2C[C@@H]3C[C@@H](CN4CCCC[C@H]34)[C@H]2C1
inactive: outcome [1] | activity change, negative = inhibition [2] -16.7% | outcome [3] | Potency [4] > 20.6 µM and > 46 µM | Potency [5] > 20.6 µM and > 46 µM | Potency [6] | outcome [7] | activity change, negative = inhibition ([8]; at 25.7 µM (top of the series)) -1.82% | outcome [10] | Potency [11] | Potency [12] | activity, negative = inhibition ([13]; parasite line A) 5.24% | activity, negative = inhibition ([13]; parasite line B) 14.7% | Potency (AS120) | Potency (C2A) | Potency (CP238) | Potency (CP250) | Potency (CP252) | Potency (HB3) | Potency (SC27B)
-5.58%: max response [8, 15]
-3.93%: max response [8, 14]

CCC(=O)OCC(=O)[C@@]1(OC(=O)CC)[C@H](C)C[C@@H]2[C@@H]3[C@H]([C@@H](O)C[C@@]21C)[C@]1(C)C=CC(=O)C=C1C[C@@H]3Cl
-9.62%: max response [8, 14]
active: Potency [4] 0.00423 µM | Potency (HB3) 3.55 µM
inactive: outcome [1] | activity change, negative = inhibition [2] 14% | Potency [6] | outcome [7] | activity change, negative = inhibition ([8]; at 25.7 µM (top of the series)) -4.84% | outcome [10] | Potency [11] | Potency [12] | Potency (C2A) | Potency (CP252)
-12.3%: max response [8, 15]
